Test results taken from PubChem BioAssay (Tox21).
Results filed as inconclusive are left out. The source made the active and inactive calls. Calls follow the shape of the dose curve; as a rule, active = well fitted curve in the direction sought with a large enough effect in the repeat runs; inconclusive = weak or mixed curves; inactive = no such curve, though single readings can be large; an effect the other way counts as inactive or inconclusive.

Key:
[1] = qHTS RealTime-Glo MT Cell Viability Assay in HEK293 cells - 32 hour (AID 1224868); also: top concentration of the series differs between compounds; nearly all actives have a fitted effect of over 50% in size
Procedure, shortened: (§1)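 HEK293 cells were seeded at 600 cells/well together with NanoLuc luciferase and cell-permeant prosubstrate, preincubated 5 h at 37 C/5% CO2, then given compound in DMSO by pintool. Luminescence from viable-cell prosubstrate reduction was read repeatedly over 40 h.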

[2] = A CellTox Green Cytotoxicity Assay to monitor cytotoxicity in HEK293 cells - 0 hour (AID 1224869); also: nearly all actives have a fitted effect of over 50% in size
Procedure, shortened: (§2)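 Seeding of HEK293 cells together with cytotoxicity dye preceded a 5 h incubation at 37 C/5% CO2. Test compounds in DMSO were then added and fluorescence monitored across 40 h.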

[3] = qHTS RealTime-Glo MT Cell Viability Assay in HepG2 cells - 40 hour (AID 1224870); also: nearly all actives have a fitted effect of over 50% in size
Procedure, shortened: (§3)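 Real-time viability: cells seeded at 600 per well together with NanoLuc and cell-permeant prosubstrate, compounds added after 5 h incubation. Luminescence tracked at 0, 8, 16, 24, 32 and 40 h of exposure.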

[4] = qHTS RealTime-Glo MT Cell Viability Assay in HEK293 cells - 16 hour (AID 1224872); also: top concentration of the series differs between compounds; nearly all actives have a fitted effect of over 50% in size
Procedure, shortened: as §1

[5] = qHTS RealTime-Glo MT Cell Viability Assay in HepG2 cells - 8 hour (AID 1224873); also: nearly all actives have a fitted effect of over 55% in size
Procedure, shortened: as §3

[6] = qHTS RealTime-Glo MT Cell Viability Assay in HEK293 cells - 40 hour (AID 1224874); settings: RealTime-Glo luminescence, stronger effect = lower value; also: nearly all actives have a fitted effect of over 50% in size
Procedure, shortened: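 Tox21 screen in HEK293 using RealTime-Glo MT chemistry, with cells and reagent co-dispensed. Luminescence proportional to viable cell number was captured at intervals during 40 h compound exposure at 37 C.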

[7] = A CellTox Green Cytotoxicity Assay to monitor cytotoxicity in HEK293 cells - 24 hour (AID 1224875); also: series mostly up to about 77 µM; nearly all actives have a fitted effect of over 45% in size
Procedure, shortened: as §2

[8] = A CellTox Green Cytotoxicity Assay to monitor cytotoxicity in HepG2 cells - 16 hour (AID 1224876); also: nearly all actives have a fitted effect of over 45% in size
Procedure, shortened: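 Nonlytic assay: viable cells exclude the dye, so fluorescence scales with cell death. HepG2 at 600 cells/well, compounds added after 5 h, signal read across 40 h.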

[9] = qHTS RealTime-Glo MT Cell Viability Assay in HepG2 cells - 32 hour (AID 1224877); also: nearly all actives have a fitted effect of over 55% in size
Procedure, shortened: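 HepG2 cells were seeded at 600 cells/well together with NanoLuc luciferase and a cell-permeant prosubstrate, preincubated 5 h at 37 C/5% CO2, then pin-dosed with compounds in DMSO. Nonlytic luminescence from viable cells was read at each time point.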

[10] = A CellTox Green Cytotoxicity Assay to monitor cytotoxicity in HEK293 cells - 40 hour (AID 1224871); also: nearly all actives have a fitted effect of over 45% in size
Procedure, shortened: as §2
% is scaled to controls: 0 for no effect and ±100 for the full control effect.

O=C(CCBr)N1CCN(C(=O)CCBr)CC1
inactive: outcome [1] | outcome [2] | outcome [3] | outcome [4] | outcome [5] | max response [6] 1.87% | Potency [7] | Potency [8] | outcome [9]

Cc1ccc(OC(=O)CC(C)C)cc1
inactive: outcome [1] | outcome [2] | outcome [3] | outcome [4] | outcome [5] | max response [6] 3.9% | Potency [7] | Potency [8] | outcome [9]

CC/C=C\CCOC(=O)c1ccccc1
inactive: outcome [1] | outcome [2] | outcome [3] | outcome [5] | max response [6] -28.3% | Potency [7] | Potency [8] | outcome [9]

NNC(=O)CCCCC(=O)NN
inactive: outcome [1] | outcome [2] | outcome [3] | outcome [5] | max response [6] 3.47% | Potency [7] | Potency [8] | outcome [9]

CCCC(C)C(O)CC (stereo unspecified)
inactive: outcome [1] | outcome [2] | outcome [3] | outcome [5] | max response [6] 14.3% | Potency [7] | Potency [8] | outcome [9]

CC[N+](C)(CC)CC
inactive: outcome [1] | outcome [2] | outcome [3] | outcome [4] | outcome [5] | max response [6] 13.2% | Potency [7] | Potency [8] | outcome [9]

CCCCNCC
inactive: outcome [1] | outcome [2] | Potency [10] | outcome [4] | outcome [5] | max response [6] -1.39% | Potency [7] | Potency [8]

Cc1ccccc1C#N
inactive: outcome [1] | outcome [2] | outcome [3] | outcome [4] | outcome [5] | max response [6] 7.55% | Potency [7] | Potency [8] | outcome [9]

CCCC(=O)C(CC)Sc1ccoc1C (stereo unspecified)
inactive: outcome [1] | outcome [2] | outcome [3] | outcome [4] | max response [6] -5.27% | Potency [7] | Potency [8] | outcome [9]

CN1CCN(C(=O)C2CCCCC2)CC1
inactive: outcome [1] | outcome [2] | outcome [3] | outcome [4] | outcome [5] | max response [6] 0.482% | Potency [8] | outcome [9]

CCOC(=O)[C@H](CCc1ccccc1)N[C@H]1CS[C@H](c2cccs2)CN(CC(=O)O)C1=O
inactive: outcome [1] | outcome [2] | outcome [3] | outcome [4] | outcome [5] | max response [6] 0.833% | Potency [7] | Potency [8]

COC(=O)c1ccc(C(=O)O)cc1
inactive: outcome [1] | outcome [2] | outcome [3] | outcome [4] | outcome [5] | max response [6] 1.5% | Potency [7] | Potency [8] | outcome [9]

CN(C)CCc1c[nH]c2ccc(CS(=O)(=O)N3CCCC3)cc12
inactive: outcome [1] | outcome [2] | outcome [3] | outcome [5] | max response [6] 7.03% | Potency [8] | outcome [9]

O=C(O)CCC(=O)Nc1ccc(S(=O)(=O)Nc2nccs2)cc1
inactive: outcome [1] | outcome [2] | Potency [10] | outcome [4] | outcome [5] | max response [6] 2.99% | Potency [7]

CC(C)C(=O)Nc1cccc(C2CN3CCSC3=N2)c1 (stereo unspecified)
inactive: outcome [1] | outcome [2] | outcome [3] | outcome [5] | max response [6] 0.0338% | Potency [8]

CC(C)(C)c1ccc(N)cc1
inactive: outcome [1] | outcome [2] | outcome [3] | outcome [4] | outcome [5] | max response [6] -2.84% | outcome [9]

Cc1ccc(N)nc1
inactive: outcome [1] | outcome [2] | outcome [3] | outcome [5] | max response [6] 0.353% | Potency [7] | Potency [8] | outcome [9]

C=CCCCCCCCCCCCCCC
inactive: activity change, negative = cytotoxic [1] -0.171% [at 15.8 µM] | cytotoxicity [2] -0.258% [at 15.8 µM] | activity change, negative = cytotoxic [3] -8.43% [at 15.8 µM] | activity change, negative = cytotoxicity [4] -2.4% [at 15.8 µM] | max response [6] 0.625% | activity change [7] -0.0594% [at 15.8 µM, stronger effect = higher value] | cytotoxicity increase [8] 2.79% [at 15.8 µM] | activity change, negative = cytotoxic [9] -5.43% [at 15.8 µM]

CCCCOCCCC
inactive: outcome [1] | outcome [2] | outcome [3] | outcome [4] | outcome [5] | max response [6] 8.08% | Potency [8] | outcome [9]

C=C(C)C(=O)OCCOC1CC2CC1C1C=CCC21 (stereo unspecified)
inactive: outcome [1] | outcome [2] | outcome [3] | outcome [4] | outcome [5] | max response [6] 0.272% | Potency [7] | Potency [8] | outcome [9]

C=CC(C)(CCC=C(C)C)OC(=O)C(C)C (stereo unspecified)
inactive: outcome [1] | outcome [2] | outcome [3] | max response [6] 0.514% | Potency [8] | outcome [9]

CC(=O)SCC(CC(=O)c1ccc(C)cc1)C(=O)O (stereo unspecified)
inactive: outcome [1] | outcome [2] | outcome [3] | outcome [4] | outcome [5] | max response [6] -0.0795% | Potency [7] | Potency [8] | outcome [9]

CCO/C=C1\N=C(c2ccccc2)OC1=O
inactive: outcome [1] | outcome [2] | outcome [3] | outcome [4] | max response [6] 18.4% | Potency [7] | Potency [8] | outcome [9]

c1coc(Cn2cccc2)c1
inactive: outcome [1] | outcome [2] | outcome [3] | outcome [4] | outcome [5] | max response [6] 2.22% | Potency [7] | Potency [8] | outcome [9]

CCCCCCC(O)CO (stereo unspecified)
inactive: outcome [1] | outcome [2] | Potency [10] | outcome [4] | outcome [5] | max response [6] 1.68% | Potency [7] | Potency [8]
